Common to all, as to assay: HT-SELEX; SELEX buffer: 10.4 mM Tris-HCl pH 7.5, 51.4 mM NaCl, 1.4 mM MgCl2, 4% glycerol, 100 uM EGTA, 0.7 mM DTT, 3.7 ug/ml poly-dI-dC, 1.4 uM ZnSO4; room temperature (2); high values mean tight binding
Settings in all cases: protein: recombinant; dsDNA, one strand shown

Assay [1] concerns the target BARHL2 DBD ctrl (unmutated, SELEX) (human, UniProt Q9NY43 227-293).
For assay [2], the target named is BARHL2 DBD T278I/T285N (HMX3) (human, UniProt Q9NY43 227-293, T278I;T285N).
Assay [3] has as its target BARHL2 DBD T278V (EMX1) (human, UniProt Q9NY43 227-293, T278V).
Assay [4] concerns the target BARHL2 DBD T278I (NKX1.2) (human, UniProt Q9NY43 227-293, T278I).
Assay [5] has as its target BARHL2 DBD T285M (NANOG) (human, UniProt Q9NY43 227-293, T285M).
The target of assay [6] is BARHL2 DBD T278I/T285V (HOXB13) (human, UniProt Q9NY43 227-293, T278I;T285V).
For assay [7], the target named is BARHL2 DBD T278N/T285I (PBX1) (human, UniProt Q9NY43 227-293, T278N;T285I).
Assay [8] deals with BARHL2 DBD T278V/T285A (ALX4) (human, UniProt Q9NY43 227-293, T278V;T285A).
For assay [9], the target named is BARHL2 DBD T278I/T285M (HOXA3) (human, UniProt Q9NY43 227-293, T278I;T285M).
In assay [10] the target is BARHL2 DBD T278V/T285M (MEOX2) (human, UniProt Q9NY43 227-293, T278V;T285M).
In assay [11] the target is BARHL2 DBD T278I/T285A (CDX1) (human, UniProt Q9NY43 227-293, T278I;T285A).
Assay [12] concerns the target BARHL2 DBD T278I/T285S (DLX1) (human, UniProt Q9NY43 227-293, T278I;T285S).
The target in assay [13] is BARHL2 DBD T278N/T285Q (SIX6) (human, UniProt Q9NY43 227-293, T278N;T285Q).
In assay [14] the target is BARHL2 DBD T285A (LBX1) (human, UniProt Q9NY43 227-293, T285A).
Assay [15] deals with BARHL2 DBD T278N/T285R (PKNOX1) (human, UniProt Q9NY43 227-293, T278N;T285R).
Sequence of BARHL2 DBD T278N/T285R (PKNOX1) (Q9NY43 227-293 T278N/T285R): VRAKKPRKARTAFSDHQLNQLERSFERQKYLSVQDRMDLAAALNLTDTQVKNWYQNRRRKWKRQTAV

Sequence of BARHL2 DBD T278N/T285Q (SIX6) (Q9NY43 227-293 T278N/T285Q): as the sequence (Q9NY43 227-293 T278N/T285R) above, with R59Q counted along it
Sequence of BARHL2 DBD T278I/T285V (HOXB13) (Q9NY43 227-293 T278I/T285V): as the sequence (Q9NY43 227-293 T278N/T285R) above, with N52I, R59V counted along it
Sequence of BARHL2 DBD T278N/T285I (PBX1) (Q9NY43 227-293 T278N/T285I): as the sequence (Q9NY43 227-293 T278N/T285R) above, with R59I counted along it
Sequence of BARHL2 DBD T278I/T285M (HOXA3) (Q9NY43 227-293 T278I/T285M): as the sequence (Q9NY43 227-293 T278N/T285R) above, with N52I, R59M counted along it
Sequence of BARHL2 DBD T278V/T285A (ALX4) (Q9NY43 227-293 T278V/T285A): as the sequence (Q9NY43 227-293 T278N/T285R) above, with N52V, R59A counted along it
Sequence of BARHL2 DBD T278I/T285A (CDX1) (Q9NY43 227-293 T278I/T285A): as the sequence (Q9NY43 227-293 T278N/T285R) above, with N52I, R59A counted along it
Sequence of BARHL2 DBD T278I/T285N (HMX3) (Q9NY43 227-293 T278I/T285N): as the sequence (Q9NY43 227-293 T278N/T285R) above, with N52I, R59N counted along it
Sequence of BARHL2 DBD T278I (NKX1.2) (Q9NY43 227-293 T278I): as the sequence (Q9NY43 227-293 T278N/T285R) above, with N52I, R59T counted along it
Sequence of BARHL2 DBD T285A (LBX1) (Q9NY43 227-293 T285A): as the sequence (Q9NY43 227-293 T278N/T285R) above, with N52T, R59A counted along it
Sequence of BARHL2 DBD T278V/T285M (MEOX2) (Q9NY43 227-293 T278V/T285M): as the sequence (Q9NY43 227-293 T278N/T285R) above, with N52V, R59M counted along it
Sequence of BARHL2 DBD ctrl (unmutated, SELEX) (Q9NY43 227-293, stated change not applied): as the sequence (Q9NY43 227-293 T278N/T285R) above, with N52T, R59T counted along it
Sequence of BARHL2 DBD T278V (EMX1) (Q9NY43 227-293 T278V): as the sequence (Q9NY43 227-293 T278N/T285R) above, with N52V, R59T counted along it
Sequence of BARHL2 DBD T285M (NANOG) (Q9NY43 227-293 T285M): as the sequence (Q9NY43 227-293 T278N/T285R) above, with N52T, R59M counted along it
Sequence of BARHL2 DBD T278I/T285S (DLX1) (Q9NY43 227-293 T278I/T285S): as the sequence (Q9NY43 227-293 T278N/T285R) above, with N52I, R59S counted along it

In the case of TAATCG, the binding signal came to 9.7 fold enrichment in assay [1]; 12.6 fold enrichment in [2]; 8 fold enrichment in [3]; 9.4 fold enrichment in [4]; 7.6 fold enrichment in [5]; 5.9 fold enrichment in assay [6]. Also, the binding signal in assay [7] was found to be 8.1 fold enrichment; in assay [8], 5.1 fold enrichment; in [9] it was 11.4 fold enrichment; in [10], 8.5 fold enrichment; in assay [11], 9.9 fold enrichment; in [12] it was 10.9 fold enrichment. The figures for the binding signal in assay [13], in [14] and in assay [15] were 6.7 fold enrichment, 9 fold enrichment and 2.6 fold enrichment, respectively.

Turning to TAACCG, the binding signal came out at 2.1 fold enrichment in assay [1]; 2 fold enrichment in [2]; 1.6 fold enrichment in assay [3]; 1.5 fold enrichment in assay [4]; 2.3 fold enrichment in [5]; 3.7 fold enrichment in [7]. The binding signal in assay [8] worked out at 1.9 fold enrichment; in [9] it was 1.5 fold enrichment; in assay [10] it was 1.5 fold enrichment; in assay [11], 1.9 fold enrichment; in assay [12], 1.7 fold enrichment; in assay [13], 4.1 fold enrichment. Besides, the binding signal in assay [14] was 3.5 fold enrichment; in assay [15] it was 4.9 fold enrichment.

TAAGCG: the binding signal in assay [1] amounted to 3 fold enrichment; in assay [2], 2.4 fold enrichment; in assay [3], 3.2 fold enrichment; in [4], 2.4 fold enrichment; in [5], 3.6 fold enrichment; in [7], 1.4 fold enrichment. In addition, the binding signal in assay [8] stood at 1.9 fold enrichment; in [9], 2.4 fold enrichment; in [10], 2.7 fold enrichment; in assay [11] it was 1.8 fold enrichment; in [12], 1.9 fold enrichment; in [13], 1.6 fold enrichment. Moreover, the binding signal in [14] was determined as 2.9 fold enrichment.

Consider TAAGTG, for which the binding signal in [1] was determined as 6.2 fold enrichment; in assay [2], 8.6 fold enrichment; in [3], 5.9 fold enrichment; in assay [4], 6.1 fold enrichment; in [5], 4.4 fold enrichment; in assay [6] it was 4 fold enrichment. Further, the binding signal in assay [7] was 2.5 fold enrichment; in assay [8], 3.7 fold enrichment; in assay [9] it was 5 fold enrichment; in assay [10] it was 4.4 fold enrichment; in [11], 6.4 fold enrichment; in assay [12] it was 6.2 fold enrichment. For the same sequence, the binding signal was 2.6 fold enrichment in [13], 6.1 fold enrichment in assay [14] and 1.3 fold enrichment in assay [15].

For the sequence TAAATG, the binding signal in assay [1] was 12.6 fold enrichment; in [2], 1.9 fold enrichment; in assay [3] it was 5.9 fold enrichment; in [4], 5 fold enrichment; in assay [5], 3.4 fold enrichment; in assay [6], 4.3 fold enrichment. Besides, the binding signal in assay [7] turned out to be 3.3 fold enrichment; in assay [8], 2.2 fold enrichment; in assay [9] it was 2.9 fold enrichment; in [10], 3 fold enrichment; in [11] it was 3.2 fold enrichment; in assay [12] it was 4 fold enrichment. For the same sequence, the binding signal came to 2 fold enrichment in [13] and 4.1 fold enrichment in [14].

Consider TAAACG, for which the binding signal in assay [1] was 28 fold enrichment; in [2] it was 4 fold enrichment; in assay [3] it was 7.8 fold enrichment; in assay [4], 6.6 fold enrichment; in assay [5], 3.8 fold enrichment; in assay [6], 2.4 fold enrichment. Besides, the binding signal was 2.8 fold enrichment in assay [7]; 3.3 fold enrichment in assay [8]; 2.5 fold enrichment in assay [9]; 3.1 fold enrichment in [10]; 3.7 fold enrichment in assay [11]; 4.7 fold enrichment in assay [12]. Besides, the binding signal in assay [13] is 2.4 fold enrichment; in [14], 6.3 fold enrichment; in [15], 1.6 fold enrichment.

On to TAATTG, for which the binding signal was 43.5 fold enrichment in assay [1]; 17.6 fold enrichment in assay [2]; 11.2 fold enrichment in assay [3]; 13.1 fold enrichment in [4]; 6 fold enrichment in [5]; 13.3 fold enrichment in assay [6]. Moreover, the binding signal in assay [7] was 10.4 fold enrichment; in [8], 4.9 fold enrichment; in [9], 11.5 fold enrichment; in [10], 8.5 fold enrichment; in assay [11], 14 fold enrichment; in [12], 16.2 fold enrichment. Also, the binding signal in assay [13] was 5.8 fold enrichment; in [14], 8 fold enrichment; in assay [15] it was 1.8 fold enrichment.

Take TAATGG: the binding signal in assay [1] was 7.8 fold enrichment; in assay [2] it was 1.9 fold enrichment; in [3], 7.6 fold enrichment; in [4], 8 fold enrichment; in assay [5] it was 6.2 fold enrichment; in [6], 7.7 fold enrichment. Also, the binding signal in assay [7] was 9.1 fold enrichment; in [8], 3.7 fold enrichment; in [9], 8.4 fold enrichment; in [10], 7.6 fold enrichment; in [11], 6.2 fold enrichment; in assay [12] it was 8.1 fold enrichment. Besides, the binding signal came out at 7 fold enrichment in assay [13] and 4.7 fold enrichment in assay [14].

The record behind these values is paper PMC11996681, “Interfacial water confers transcription factors with dinucleotide specificity”.
